Hits are enriched below; roughly 18% of the tested compounds scored in any of these assays.
TGFb inhibitor: qHTS for Inhibitors of TGF-b. Potency, µM (top dose mostly 46.1 µM), without a hit: at the top dose activity, negative = inhibition, most hits filed as inhibitors. actives 1.2% (n = 410,000). HepG2 CAGA-GFP TGF-b/SMAD3 reporter, GFP fluorescence, 18 h; TGF-beta stimulated, 500 pg/mL final; also: potency is read from the fitted curve at half-maximal effect; % is scaled to controls: 0 for no effect and ±100 for the full control effect; nearly all actives have a fitted effect of over 65% in size
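HEPG2 CAGA-GFP reporter cells (1000/well, DMEM with 1% FBS) received compounds, then recombinant TGF-beta at 500 pg/mL final for 18 hours at 37 degrees C. Per-cell GFP summed per well was normalised to unstimulated and stimulated DMSO controls before curve fitting.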
TDP1 block: qHTS Assay for Inhibitors of Tyrosyl-DNA Phosphodiesterase (TDP1). Potency, µM (highest dose often 130 µM), for the others: top-dose activity change, negative = inhibition, most hits filed as inhibitors. recombinant TDP1, AlphaScreen DNA substrate cleavage. actives 0.28% (n = 350,000). Tyrosyl-DNA phosphodiesterase 1 (Homo sapiens), Q9NUW8. AID 485290, 2010; also: potency is read from the fitted curve at half-maximal effect; % is scaled to controls: 0 for no effect and ±100 for the full control effect; nearly all actives have a fitted effect of over 40% in size
Target sequence (Q9NUW8 whole entry, looked up): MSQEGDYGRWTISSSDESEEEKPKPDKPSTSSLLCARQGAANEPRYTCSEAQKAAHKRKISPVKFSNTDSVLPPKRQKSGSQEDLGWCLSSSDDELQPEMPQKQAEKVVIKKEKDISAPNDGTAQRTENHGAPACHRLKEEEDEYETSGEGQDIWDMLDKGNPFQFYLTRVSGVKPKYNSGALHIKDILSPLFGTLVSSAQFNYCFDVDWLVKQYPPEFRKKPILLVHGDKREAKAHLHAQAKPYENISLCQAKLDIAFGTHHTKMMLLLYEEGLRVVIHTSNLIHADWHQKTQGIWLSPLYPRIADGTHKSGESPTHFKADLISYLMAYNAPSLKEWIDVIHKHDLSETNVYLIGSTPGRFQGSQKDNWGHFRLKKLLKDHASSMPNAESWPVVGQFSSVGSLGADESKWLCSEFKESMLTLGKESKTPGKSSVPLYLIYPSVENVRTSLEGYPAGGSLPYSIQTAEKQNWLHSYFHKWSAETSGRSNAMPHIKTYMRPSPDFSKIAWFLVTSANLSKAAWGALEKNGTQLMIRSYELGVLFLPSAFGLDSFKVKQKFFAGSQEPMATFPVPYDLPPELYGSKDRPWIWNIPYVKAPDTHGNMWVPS
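Steps: enzyme plus compound, 15 min RT; add biotin/phosphotyrosine-FITC oligonucleotide (15 nM final), react 5 min; add donor/acceptor beads (10 ug/ml final), 10 min; read AlphaScreen. Tdp1 at 1 nM final.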
TDP1 cell noCPT: qHTS for Inhibitors of human tyrosyl-DNA phosphodiesterase 1 (TDP1): qHTS in cells in absence of CPT | DT40 Tdp1-/- hTDP1 cells, no CPT, ATP luminescence, 48 h | Potency, µM (titrated, usually from 46.2 µM), for the others: at the top dose activity change, negative = growth inhibition, actives largely listed as inhibitors | actives 15% (n = 420,000); also: potency is read from the fitted curve at half-maximal effect; % is scaled to controls: 0 for no effect and ±100 for the full control effect; nearly all actives have a fitted effect of over 55% in size
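Cells were dispensed at 400 per well, compounds added by pin tool, plates incubated ≥48 hr at 37 °C, then CellTiter-Glo added for 30 min at room temperature before luminescence reading. Line: DT40 Tdp1-/- complemented with hTDP1; camptothecin omitted.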
HepG2 tox: qHTS for Inhibitors of TGF-b: Cytotox Counterscreen; HepG2 CAGA-GFP viability, ATP luminescence, 18 h; Potency, µM (top dose mostly 46.1 µM), inactives show at the highest dose activity change, negative = cytotoxicity, usual class: cytotoxic; actives 0.76% (n = 410,000); AID 588856, 2011; also: potency is read from the fitted curve at half-maximal effect
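CellTiter-Glo luminescence gave cytotoxicity after 18 hours at 37 degrees C. The cells were HepG2 CAGA-GFP in 1% FBS DMEM, stimulated with 500 pg/mL TGF-beta after compound addition. %Activity was normalised to no-cell wells (complete cell-killing) and DMSO (no toxicity), and curves were fitted and classified.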
IL-1B inflam inh: qHTS for Inhibitors of Inflammasome Signaling: IL-1-beta AlphaLISA Primary Screen; actives 4.7% (n = 360,000); AID 743279, 2014; THP-1 LPS/ATP IL-1B secretion, AlphaLISA, 16 h; active compounds read low; activity change, % at 57.5 µM; in the data active = activity change below about -50%; inconclusive = mostly about -30% to -49%; also: % is scaled to controls: 0 for no effect and ±100 for the full control effect
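THP-1 cells pretreated 1 hr with compounds (up to 57.5 uM final), then stimulated with LPS (250 ng/mL final) plus ATP (1.25 mM final); secreted IL-1B measured by AlphaLISA after 16 hr, decreased signal indicating inhibition.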
DT40 TDP1 CPT: qHTS for Inhibitors of human tyrosyl-DNA phosphodiesterase 1 (TDP1): qHTS in cells in presence of CPT; chicken DT40 Tdp1-/-;hTDP1 cells + 20 nM CPT, ATP luminescence, 48 h; actives 12% (n = 420,000); Potency, µM (doses to about 46.2 µM), for the others: at the highest dose activity change, negative = growth inhibition, usual class: inhibitors; also: potency is read from the fitted curve at half-maximal effect; % is scaled to controls: 0 for no effect and ±100 for the full control effect; nearly all actives have a fitted effect of over 55% in size
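Cell growth measured by CellTiter-Glo luminescence after a minimum 48 h, 37 C compound exposure with 20 nM CPT in Tdp1-knockout DT40 cells stably expressing hTDP1, seeded 400/well; qHTS titration format.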
Starred values were filed as active, the others as inactive; u = inconclusive; x = no result given; ! = a repeat was not active; [ ] = remark or other dose. Unless noted, calls follow the shape of the dose curve; as a rule, active = well fitted curve in the direction sought with a large enough effect; inconclusive = small, poorly fitted or top-dose-only effect, or another doubt; inactive = no such curve, though single readings can be large; an effect the other way counts as inactive or inconclusive.

SMILES	TGFb inhibitor	TDP1 block	TDP1 cell noCPT	HepG2 tox	IL-1B inflam inh	DT40 TDP1 CPT
CC(C)c1ccc2nc(NC(=O)C3CC3)sc2c1	u	x	u	-39.9%	-57.3*	u
C[C@@H]1CN([C@H](C)CO)C(=O)CCCn2cc(nn2)CO[C@H]1CN(C)S(=O)(=O)c1ccc(C#N)cc1	21.0%	x	-16.4%	-7.8%	7.2	-8.3%
Cc1ccccc1Cn1c2ccccc2c2cnn(CC(=O)NC(C)CCc3ccccc3)c(=O)c21 (stereo not given)	-18.5%	0.0%	9.2µM*	-18.0%	x	9.2µM*
Cc1ccc(C)c(C(=O)CC2(O)C(=O)N(C)c3ccccc32)c1 (stereo not given)	-0.2%	5.1%	4.2%	-28.9%	23.8	-15.6%
CCc1ccc(C(=O)c2cn(CC(=O)Nc3cc(OC)ccc3OC)c3nc(C)ccc3c2=O)cc1	-5.2%	-13.2%	-67.1%	-1.5%	x	u
C/C(=N\NC(N)=S)C1=CCC2C3CC[C@H]4CC(O)CC[C@]4(C)C3CC[C@]12C (stereo not given in full)	u	x	5.17µM*	-36.9%	-52.2*	18.4µM*
CCN(CC)CCCNC(=O)c1ccc2c(Cl)c3c(nc2c1)CCCC3	12.6µM*	0.0%	16.4µM*	1.58µM*!	x	25.9µM*
O=C(OC1Cn2c(=O)ccc(=O)n2C1)c1ccccc1	-1.8%	-4.3%	-3.0%	3.0%	-13.0	-29.0%
Cc1oc(-c2ccccc2F)nc1CSCC(=O)NCCc1ccccc1	u	6.9%	18.4µM*	-10.9%	x	13µM*
Cc1ccccc1C(=O)N1CCC(C(=O)Nc2ccc(F)cc2)CC1	-17.7%	1.1%	-4.9%	4.7%	-14.9	-8.0%
CCOC(=O)C1(C)CCCCCN1C(=O)c1ccccc1F (stereo not given)	2.0%	x	-23.0%	0.0%	0.8	-15.9%
CC(C)Cn1nc(C(=O)Nc2cccc(S(=O)(=O)N3CCCC3)c2)c2ccccc2c1=O	u	-0.4%[56.1 µM]	u	-44.9%	-20.4	u
COc1ccc(C2CCCN2C(=S)Nc2cccc(Cl)c2)cc1OC (stereo not given)	-2.9%	2.3%	u	-12.3%	-87.0*	-15.1%
O=C(Nc1ccc([N+](=O)[O-])cc1)Nc1ccc2c(c1)OCCO2	0.8%	5.3%	14.6µM*	3.3%	-68.0*	u
CCn1c(SCC(=O)NCc2ccco2)nnc1C1CCCC1	0.0%	7.7%	21.4%	-2.2%	-13.9	7.1%
C=CCNc1nc(-c2ccc(O)c(C(N)=O)c2)cs1	-12.0%	7.8%	18.4µM*	2.1%	-6.8	13µM*
CCCCN(C)CCNC(=O)c1cc2c(=O)[nH]c3ccccc3c2n1C	2.0%	x	-28.1%	-24.6%	-16.3	4.8%
Cn1c(N)c(C(=O)COC(=O)c2ccc3c(c2)OCCO3)c(=O)n(C)c1=O	-4.8%	-2.0%	-9.2%	-3.3%	0.0	9.9%
O=C1COc2ccc(C(=O)CSc3nc4ccccc4c(=O)n3-c3ccc(Cl)c(Cl)c3)cc2N1	0.0%	4.8%	u	0.0%	84.1	23.1µM*
O=C(OCn1nnc2ccccc2c1=O)c1cccc(S(=O)(=O)N2CCOCC2)c1	0.7%	-3.3%	-2.3%	-0.7%	9.9	-19.9%
NS(=O)(=O)c1ccc(CCNC(=O)c2nc(SCc3ccccc3F)ncc2Cl)cc1	-12.0%	2.3%	u	-36.4%	x	4.9%
O=C(Nc1ccccc1C(=O)N/N=C/c1ccco1)c1ccc(F)cc1	u	1.3%	-28.9%	12.6µM*	2.2	-16.4%
CN(C(=O)COC(=O)C1=COCCO1)c1c(N)n(Cc2ccccc2)c(=O)[nH]c1=O	23.0%	-9.1%	6.1%	1.1%	10.9	5.7%
Fc1ccc(-c2nc3ccc(Br)cn3c2Cc2ccccc2)cc1	-10.9%	x	u	-50.4%	28.5	u
COc1ccc(-c2ccc3nccn3c2)cc1	1.2%	x	u	-10.2%	-0.3	-19.3%
SMILES	TGFb inhibitor	TDP1 block	TDP1 cell noCPT	HepG2 tox	IL-1B inflam inh	DT40 TDP1 CPT
COc1ccc(NC(=O)c2ccccc2NC(=O)CN2CCCCCC2)cc1	-6.7%	-0.1%	-25.6%	-9.2%	-12.2	u
O=C(Nc1ncc(S(=O)(=O)c2ccc([N+](=O)[O-])cc2)s1)c1ccc2ccccc2c1	-10.7%	0.0%	u	-3.4%	7.3	16.4µM*
CC(NC(=O)Nc1ccccc1C(F)(F)F)c1c(-n2cccc2)sc2c1CCCC2 (stereo not given)	4.8%	11.4%	10.3µM*	0.2%	x	u
COc1ccc(Br)c(C(=O)Nc2nc3ccccc3[nH]2)c1	-1.4%	x	5.17µM*	-3.1%	2.1	-24.6%
NNC(=S)NC1CCS(=O)(=O)C1 (stereo not given)	12.0%	7.7%	4.2%	-29.7%	-12.5	1.0%
CCc1ccc2oc(C(=O)Nc3cccnc3)c(C)c2c1	u	0.9%	23.1µM*	-57.0%	-3.8	16.4µM*
C[C@]12CC[C@@H]3c4ccc(O)cc4CC[C@H]3[C@@H]1C[C@H](O)C2O (stereo not given in full)	x	0.0%	x	x	x	x
COc1ccc(-c2nc(C#N)c(NCCc3ccccc3)o2)cc1	-7.6%	0.0%	14.1µM*	-1.5%	-3.8	14.6µM*
CC(=O)Nc1ccc(N2CCCC(C)C2)c([N+](=O)[O-])c1 (stereo not given)	1.9%	5.5%	23.1µM*	-0.3%	-19.3	-9.7%
CN(C(=O)c1cccc(NC(=O)Cc2cccc(NC(=O)C3CCCN(C(=O)C4CCCCC4)C3)c2)c1)C1CCC1 (stereo not given)	-22.4%	x	-20.7%	6.3%	22.4	-19.9%
O=C(c1cc2ccccc2oc1=O)N(Cc1ccc2c(c1)OCO2)Cc1ccco1	-6.5%	7.1%	9.2µM*	-14.7%	-9.8	u
O=C(CCCn1c(=O)c2cccn2c2ccc(F)cc21)NCc1ccc(Cl)cc1	0.0%	-2.6%	20.6µM*	-7.2%	x	u
CC(OC(=O)CCN1C(=O)C2CC=CCC2C1=O)C(=O)Nc1cccc(Cl)c1 (stereo not given)	0.0%	-10.0%	-14.1%	-17.4%	7.8	-7.0%
Cc1ccc(-c2nc3c4ccccc4ccn3c2Cc2ccccc2C(F)(F)F)cc1	x	x	16.4µM*	x	22.2	u
COc1ccc(NC(=O)c2nn(C)c3c2CS(=O)(=O)c2ccccc2-3)cc1Cl	-4.6%	-1.3%	-28.9%	-12.8%	x	u
CCc1ccc(NC(=O)C(=O)NCCN2CCN(Cc3ccc([N+](=O)[O-])cc3)CC2)cc1	-1.7%	-0.6%	9.2µM*	-67.7%	18.2	10.3µM*
CCCC(=O)Nc1ccc(C2C(=O)c3ccccc3C2=O)cc1	-14.5%	x	u	-29.9%	-18.9	16.4µM*
